In PubChem BioAssay AID1159580 (chemical genetic matrix, 2015):
In all, about 5,500 compounds went through this assay and about 2,000 (36%) were called active. Not shown: some 18% with an inconclusive outcome. No stated cut-off is given here; in the data, active means normalized growth mostly below about 0.91 (no sharp cut-off); inconclusive means no clear call, values can overlap the other calls; inactive means mostly above about 0.92. The list shows a part of the results.

Test: chemical genetic growth profiling, strain panel (AID 1159580);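 further: tested at 20 µM; growth read once vehicle control cultures reached saturation at 30 °C; 1 = growth at the plate median or of vehicle wells; lower values mean less growth of the strain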
Conditions: growth OD
[1] = S. cerevisiae deletion strains, locus YBR021W, strain FUR4, active compounds read low
[2] = S. cerevisiae deletion strains, locus YBR229C, strain ROT2, active compounds read low
[3] = S. cerevisiae deletion strains, locus YCL029C, strain bik1, active compounds read low
[4] = S. cerevisiae deletion strains, locus YDL035C, strain GPR1, active compounds read low
[5] = S. cerevisiae deletion strains, locus YDL074C, strain BRE1, active compounds read low
[6] = S. cerevisiae deletion strains, locus YDL101C, strain DUN1, active compounds read low
[7] = S. cerevisiae deletion strains, locus YDL185W, strain tfp1, active compounds read low
[8] = S. cerevisiae deletion strains, locus YDL192W, strain arf1, active compounds read low
[9] = S. cerevisiae deletion strains, locus YDR101C, strain arx1, active compounds read low
[10] = S. cerevisiae deletion strains, locus YDR162C, strain NBP2, active compounds read low
[11] = S. cerevisiae deletion strains, locus YDR318W, strain mcm21, active compounds read low
[12] = S. cerevisiae deletion strains, locus YDR388W, active compounds read low
[13] = S. cerevisiae deletion strains, locus YDR502C, strain sam2, active compounds read low
[14] = S. cerevisiae deletion strains, locus YEL061C, strain CIN8, active compounds read low
[15] = S. cerevisiae deletion strains, locus YER110C, active compounds read low
[16] = S. cerevisiae deletion strains, locus YER155C, strain BEM2, active compounds read low
[17] = S. cerevisiae deletion strains, locus YER167W, strain BCK2, active compounds read low
[18] = S. cerevisiae deletion strains, locus YGL078C, strain dbp3, active compounds read low
[19] = S. cerevisiae deletion strains, locus YGL086W, strain mad1, active compounds read low
[20] = S. cerevisiae deletion strains, locus YGL248W, strain PDE1, active compounds read low
[21] = S. cerevisiae deletion strains, locus YGR135W, strain pre9, active compounds read low
[22] = S. cerevisiae deletion strains, locus YGR252W, strain gcn5, active compounds read low
[23] = S. cerevisiae deletion strains, locus YHR030C, strain SLT2, active compounds read low
[24] = S. cerevisiae deletion strains, locus YHR079C, strain IRE1 (second series), active compounds read low
[25] = S. cerevisiae deletion strains, locus YHR094C, strain hxt1, active compounds read low
[26] = S. cerevisiae deletion strains, locus YHR129C, strain ARP1, active compounds read low
[27] = S. cerevisiae deletion strains, locus YHR200W, strain rpn10, active compounds read low
[28] = S. cerevisiae deletion strains, locus YIL066C, strain RNR3, active compounds read low
[29] = S. cerevisiae deletion strains, locus YIL073C, strain SPO22, active compounds read low
[30] = S. cerevisiae deletion strains, locus YIL125W, strain kgd1, active compounds read low
[31] = S. cerevisiae deletion strains, locus YIR030C, strain dcg1, active compounds read low
[32] = S. cerevisiae deletion strains, locus YJL095W, strain BCK1, active compounds read low
[33] = S. cerevisiae deletion strains, locus YJL134W, strain LCB3, active compounds read low
[34] = S. cerevisiae deletion strains, locus YJL168C, strain set2, active compounds read low
[35] = S. cerevisiae deletion strains, locus YJL187C, strain SWE1 (second series), active compounds read low
[36] = S. cerevisiae deletion strains, locus YJR043C, strain POL32, active compounds read low
[37] = S. cerevisiae deletion strains, locus YJR075W, strain HOC1, active compounds read low
[38] = S. cerevisiae deletion strains, locus YKL009W, strain mrt4, active compounds read low
[39] = S. cerevisiae deletion strains, locus YKL068W, active compounds read low
[40] = S. cerevisiae deletion strains, locus YKL085W, strain MDH1 (second series), active compounds read low
[41] = S. cerevisiae deletion strains, locus YKL085W, strain MDH1, active compounds read low
[42] = S. cerevisiae deletion strains, locus YKR001C, strain vps1, active compounds read low
[43] = S. cerevisiae deletion strains, locus YLR039C, strain RIC1, active compounds read low
[44] = S. cerevisiae deletion strains, locus YLR058C, strain SHM2, active compounds read low
[45] = S. cerevisiae deletion strains, locus YLR102C, strain apc9, active compounds read low
[46] = S. cerevisiae deletion strains, locus YLR262C, strain YPT6, active compounds read low
[47] = S. cerevisiae deletion strains, locus YLR268W, strain sec22, active compounds read low
[48] = S. cerevisiae deletion strains, locus YLR330W, strain CHS5, active compounds read low
[49] = S. cerevisiae deletion strains, locus YLR342W, strain FKS1 (second series), active compounds read low
[50] = S. cerevisiae deletion strains, locus YLR371W, strain rom2, active compounds read low
[51] = S. cerevisiae deletion strains, locus YLR418C, strain cdc73, active compounds read low
[52] = S. cerevisiae deletion strains, locus YML016C, strain PPZ1, active compounds read low
[53] = S. cerevisiae deletion strains, locus YML032C, strain rad52, active compounds read low
[54] = S. cerevisiae deletion strains, locus YML124C, strain tub3, active compounds read low
[55] = S. cerevisiae deletion strains, locus YMR078C, strain ctf18, active compounds read low
[56] = S. cerevisiae deletion strains, locus YMR223W, strain ubp8, active compounds read low
[57] = S. cerevisiae deletion strains, locus YMR307W, strain GAS1, active compounds read low
[58] = S. cerevisiae deletion strains, locus YNL067W, strain RPL9B, active compounds read low
[59] = S. cerevisiae deletion strains, locus YNL233W, strain BNI4, active compounds read low
[60] = S. cerevisiae deletion strains, locus YNL250W, strain rad50, active compounds read low
[61] = S. cerevisiae deletion strains, locus YNL271C, strain bni1, active compounds read low
[62] = S. cerevisiae deletion strains, locus YNL298W, strain CLA4, active compounds read low
[63] = S. cerevisiae deletion strains, locus YNL307C, strain MCK1, active compounds read low
[64] = S. cerevisiae deletion strains, locus YNR052C, strain pop2, active compounds read low
[65] = S. cerevisiae deletion strains, locus YOL012C, strain htz1
[66] = S. cerevisiae deletion strains, locus YOL147C, strain pex11, active compounds read low
[67] = S. cerevisiae deletion strains, locus YOR061W, strain CKA2, active compounds read low
[68] = S. cerevisiae deletion strains, locus YOR069W, strain VPS5, active compounds read low
[69] = S. cerevisiae deletion strains, locus YOR136W, strain idh2, active compounds read low
[70] = S. cerevisiae deletion strains, locus YOR144C, strain elg1, active compounds read low
[71] = S. cerevisiae deletion strains, locus YOR184W, strain ser1, active compounds read low
[72] = S. cerevisiae deletion strains, locus YOR316C, strain cot1, active compounds read low
[73] = S. cerevisiae deletion strains, locus YPL055C, strain LGE1, active compounds read low
[74] = S. cerevisiae deletion strains, locus YPR119W, strain clb2, active compounds read low
[75] = S. cerevisiae deletion strains, locus YPR141C, strain kar3, active compounds read low
[76] = S. cerevisiae deletion strains, locus YPR163C, strain tif3, active compounds read low
[77] = S. cerevisiae deletion strains, locus YPR167C, strain met16, active compounds read low
[78] = S. cerevisiae deletion strains, strain wtn01, active compounds read low

Measured: normalized growth

COc1ccc(-c2cc(=O)c3c(O)c(OC)c(OC)cc3o2)cc1O
inactive: [1] 0.907 | [2] 1.01 | [3] 0.937 | [4] 0.929 | [5] 0.878 | [6] 0.997 | S. cerevisiae deletion strains, locus YDL134C, strain PPH21, active compounds read low 1 | [7] 0.96 | [8] 0.951 | [9] 0.926 | S. cerevisiae deletion strains, locus YDR150W, strain NUM1, active compounds read low 0.997 | [10] 1 | [11] 0.99 | [12] 0.99 | [13] 0.953 | [14] 1 | [15] 0.974 | [16] 1.01 | [17] 0.979 | [18] 0.944 | [19] 0.935 | [20] 0.993 | S. cerevisiae deletion strains, locus YGR078C, strain PAC10, active compounds read low 0.969 | [21] 0.971 | S. cerevisiae deletion strains, locus YGR229C, strain SMI1, active compounds read low 0.893 | [22] 0.994 | [23] 0.998 | [24] 0.978 | [25] 0.995 | [26] 0.978 | [27] 0.985 | [28] 0.964 | [29] 0.873 | [30] 0.959 | [31] 0.993 | [32] 0.991 | [33] 0.998 | [34] 0.993 | [35] 0.952 | [36] 0.954 | [37] 0.983 | [38] 0.943 | [39] 0.969 | [40] 0.985 | [41] 0.985 | S. cerevisiae deletion strains, locus YKL190W, strain CNB1, active compounds read low 1.01 | [42] 0.943 | [43] 0.96 | [44] 1 | [45] 0.988 | [46] 0.989 | [47] 0.902 | [48] 0.983 | [49] 0.944 | [50] 0.985 | [51] 0.928 | [52] 1 | [53] 0.971 | [54] 0.998 | [55] 0.988 | [56] 0.99 | S. cerevisiae deletion strains, locus YMR263W, strain SAP30, active compounds read low 1.05 | [57] 0.998 | [58] 0.965 | S. cerevisiae deletion strains, locus YNL153C, strain GIM3, active compounds read low 0.969 | [59] 0.928 | [61] 0.993 | [62] 0.996 | [63] 0.975 | [64] 0.973 | [65] 1.07 | [66] 0.97 | [67] 0.98 | [68] 0.999 | [69] 0.98 | [70] 0.991 | [71] 0.897 | [72] 0.991 | [73] 0.941 | [74] 0.995 | [75] 1 | [76] 0.992 | [77] 0.991 | [78] 0.92
active: [60] 0.89

COc1cc(O)c2c(=O)cc(-c3ccc(O)cc3)oc2c1
active: [31] 1.08 [resistant]
inactive: [1] 1.02 | [2] 1 | [3] 1 | [4] 1 | [5] 1.01 | [6] 1.02 | [7] 1.02 | [8] 1.05 | [9] 1.03 | [10] 1.06 | [11] 1.02 | [12] 0.994 | [13] 1 | [14] 1 | [15] 1.02 | [16] 1.04 | [17] 1.02 | [18] 1.03 | [19] 1 | [20] 1.02 | [21] 1.04 | [22] 0.949 | [23] 1.01 | [24] 1.01 | [25] 0.996 | [26] 1.01 | [27] 1.07 | [28] 1.02 | [29] 1.02 | [30] 1.02 | [32] 1.05 | [33] 0.997 | [34] 1 | [35] 1.02 | [36] 1 | [37] 1 | [38] 0.981 | [39] 1 | [40] 0.994 | [41] 0.994 | [42] 1.01 | [43] 1.07 | [44] 1.01 | [45] 1.04 | [46] 1.07 | [47] 1.01 | [48] 0.997 | [49] 1.01 | [50] 1.03 | [51] 0.998 | [52] 0.994 | [53] 0.996 | [54] 1.02 | [55] 1.02 | [56] 1.04 | [57] 0.907 | [58] 1.03 | [59] 1.02 | [60] 1.02 | [61] 1.04 | [62] 0.963 | [63] 0.994 | [64] 1.01 | S. cerevisiae deletion strains, locus YOL006C, strain TOP1, active compounds read low 1.04 | [65] 0.814 | [66] 1.02 | [67] 1 | [68] 0.999 | [69] 0.993 | [70] 1.04 | [71] 1.07 | [72] 1.02 | [73] 1.02 | [74] 1.01 | [75] 1.08 | [76] 0.996 | [77] 1.02 | [78] 1.02 | S. cerevisiae strains, strain wild type, active compounds read low 1.01
